Experimental findings from PMC5540273 (PLoS ONE, 2017) are described below.
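Further: KINOMEscan kinase panel screen.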

The experiment concerns ERBB3. Particulars: concentration: 1 μM, replicates: in singlicate; n = 1.
Turning to `Nc1ncc(-c2ccc3nccc(-c4ccncc4)c3c2)cc1S(=O)(=O)N1CCCCC1` [GSK1693850], the “%Inh” value came out at 0%.
Turning to `COc1cccc(CC(=O)N2CCc3cc(-c4cn(C)c5ncnc(N)c45)ccc32)c1` [GSK2608899], the “%Inh” value came to 0%.
For `CC(C)NCC(Cc1ccccc1)NC(=O)c1cc(Br)c(-c2ccnc3[nH]ccc23)s1.Cl.Cl` (stereo not drawn) [GSK1383281], the “%Inh” value is reported as 0%.
Consider `Nc1ncc(-c2cn[nH]c2)c2scc(-c3ccc4c(c3)CCN4C(=O)Cc3ccccc3)c12` [GSK2593067], for which the “%Inh” value was 0%.
Consider `Cc1cccc(Nc2nc(NCCN)ncc2C(N)=O)c1` [GSK1292139], for which the “%Inh” value came to 0%.
As to `CC(C)c1nc(-c2cccc(NS(=O)(=O)c3c(F)cccc3F)c2)c(-c2ccnc(Nc3ccc(N4CCOCC4)nc3)n2)s1.Cl` [GSK1723980], the “%Inh” value is 97.8%.
Consider `Cc1ccc(-c2ccc3occ(-c4ccc(S(C)=O)cc4)c3c2)nn1` (stereo not drawn), for which the “%Inh” value came to 0%.
On to `COc1ccc(C2=C(Nc3cccc(O)c3)C(=O)NC2=O)cc1` [SB-390766], for which the “%Inh” value turned out to be 0%.
For `COc1ccc(NC(=O)c2ccoc2)cc1-c1ccc(C(=O)NCC2CC2)cc1` [GW810437] the value was 12%; for `Cc1nn2c(=O)cc(N3CCO[C@H](C)C3)nc2n1Cc1cccc(Cl)c1Cl` [GSK2373693], 0%; for `Cl.O=C(Nc1ccc(Oc2ccc3[nH]c(NC(=O)c4ccco4)nc3c2)cc1)Nc1cc(C(F)(F)F)ccc1F` [GW683134], 0%.
Regarding `O=C(O)C(F)(F)F.O=c1[nH]ccc2nc(N[C@@H]3CCNC3)nc(Nc3ccc4c(c3)S(=O)(=O)CC4)c12` [GSK2181306], the “%Inh” value turned out to be 0%.
